# Measured values from PubChem BioAssay (Tox21).
# Results filed as inconclusive are left out. Where a call stands in place of a potency, no number is given. Unmarked numbers belong to inactive results. The source made the active and inactive calls. Calls come from the whole dose curve; as a rule, active = well fitted curve in the direction sought with a large enough effect in the repeat runs; inconclusive = weak or mixed curves; inactive = no such curve, though single readings can be large; an effect the other way counts as inactive or inconclusive.
# Experiments:
# [1] = target: Cytochrome P450 2C19 (Homo sapiens) (UniProt P33261); assay: Cytochrome P450 Family 2 Subfamily C Member 19 (CYP2C19) small molecule antagonists: luciferase reporter qHTS assay (AID 1671197); note: nearly all actives have a fitted effect of over 65% in size; for activity change, negative = inhibition: series mostly up to about 120 µM
# Sequence of Cytochrome P450 2C19 (Homo sapiens) (P33261 whole entry, looked up): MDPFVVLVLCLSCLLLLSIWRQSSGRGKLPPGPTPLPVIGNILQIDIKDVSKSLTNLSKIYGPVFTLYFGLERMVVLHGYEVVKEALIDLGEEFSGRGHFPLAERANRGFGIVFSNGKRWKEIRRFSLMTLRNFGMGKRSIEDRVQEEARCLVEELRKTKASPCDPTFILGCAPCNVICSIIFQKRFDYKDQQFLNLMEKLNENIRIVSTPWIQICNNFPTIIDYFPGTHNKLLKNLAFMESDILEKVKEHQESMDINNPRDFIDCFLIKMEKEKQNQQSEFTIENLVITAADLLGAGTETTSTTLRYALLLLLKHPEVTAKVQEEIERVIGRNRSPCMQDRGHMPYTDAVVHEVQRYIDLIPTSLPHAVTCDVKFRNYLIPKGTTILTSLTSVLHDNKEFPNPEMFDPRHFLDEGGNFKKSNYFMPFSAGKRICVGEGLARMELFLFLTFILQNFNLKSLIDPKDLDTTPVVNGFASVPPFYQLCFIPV
# How it was run: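 First, compounds are pinned into enzyme-substrate mix and held 10 min at room temperature. Second, NADPH regeneration solution is added and plates incubate 1 h at 37C. Third, detection reagent is added and luminescence read after 20 min.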
# [2] = target: Cytochrome P450 1A2 (Homo sapiens) (UniProt P05177); assay: Cytochrome P450 Family 1 Subfamily A Member 2 (CYP1A2) small molecule antagonists: luciferase reporter qHTS assay (AID 1671199); note: nearly all actives have a fitted effect of over 50% in size; for activity change, negative = inhibition: series mostly up to about 120 µM
# Sequence of Cytochrome P450 1A2 (Homo sapiens) (P05177 whole entry, looked up): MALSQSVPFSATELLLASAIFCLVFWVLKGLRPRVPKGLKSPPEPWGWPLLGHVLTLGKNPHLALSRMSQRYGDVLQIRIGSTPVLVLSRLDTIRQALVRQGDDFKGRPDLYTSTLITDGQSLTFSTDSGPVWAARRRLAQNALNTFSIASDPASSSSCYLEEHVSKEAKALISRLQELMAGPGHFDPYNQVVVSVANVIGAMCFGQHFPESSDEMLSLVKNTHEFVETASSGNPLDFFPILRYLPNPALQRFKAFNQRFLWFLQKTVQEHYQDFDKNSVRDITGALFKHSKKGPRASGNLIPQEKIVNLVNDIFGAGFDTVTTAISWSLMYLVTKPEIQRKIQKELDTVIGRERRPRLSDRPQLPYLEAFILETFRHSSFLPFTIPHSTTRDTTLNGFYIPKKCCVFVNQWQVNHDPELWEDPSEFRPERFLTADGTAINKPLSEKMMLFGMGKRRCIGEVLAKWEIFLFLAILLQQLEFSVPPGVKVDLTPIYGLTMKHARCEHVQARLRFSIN
# How it was run: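 Compounds were incubated with CYP1A2 and a luminogenic proluciferin substrate for 10 min at room temperature before the reaction was started with NADPH regeneration solution. After 1 h, detection reagent was added and light output, proportional to CYP activity, was recorded.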
# [3] = target: Voltage-gated inwardly rectifying potassium channel KCNH2 (Homo sapiens) (UniProt Q12809); assay: Human Ether-a-go-go-Related Gene (hERG) channel small molecule antagonists: fluorescence cell-based qHTS assay (AID 1671200); note: nearly all actives have a fitted effect of over 50% in size;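 for activity change, negative = inhibition: hERG-expressing U2OS cells given a thallium stimulus after FluxOR II dye loading; series mostly up to about 77 µM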
# Sequence of Voltage-gated inwardly rectifying potassium channel KCNH2 (Homo sapiens) (Q12809 whole entry, looked up): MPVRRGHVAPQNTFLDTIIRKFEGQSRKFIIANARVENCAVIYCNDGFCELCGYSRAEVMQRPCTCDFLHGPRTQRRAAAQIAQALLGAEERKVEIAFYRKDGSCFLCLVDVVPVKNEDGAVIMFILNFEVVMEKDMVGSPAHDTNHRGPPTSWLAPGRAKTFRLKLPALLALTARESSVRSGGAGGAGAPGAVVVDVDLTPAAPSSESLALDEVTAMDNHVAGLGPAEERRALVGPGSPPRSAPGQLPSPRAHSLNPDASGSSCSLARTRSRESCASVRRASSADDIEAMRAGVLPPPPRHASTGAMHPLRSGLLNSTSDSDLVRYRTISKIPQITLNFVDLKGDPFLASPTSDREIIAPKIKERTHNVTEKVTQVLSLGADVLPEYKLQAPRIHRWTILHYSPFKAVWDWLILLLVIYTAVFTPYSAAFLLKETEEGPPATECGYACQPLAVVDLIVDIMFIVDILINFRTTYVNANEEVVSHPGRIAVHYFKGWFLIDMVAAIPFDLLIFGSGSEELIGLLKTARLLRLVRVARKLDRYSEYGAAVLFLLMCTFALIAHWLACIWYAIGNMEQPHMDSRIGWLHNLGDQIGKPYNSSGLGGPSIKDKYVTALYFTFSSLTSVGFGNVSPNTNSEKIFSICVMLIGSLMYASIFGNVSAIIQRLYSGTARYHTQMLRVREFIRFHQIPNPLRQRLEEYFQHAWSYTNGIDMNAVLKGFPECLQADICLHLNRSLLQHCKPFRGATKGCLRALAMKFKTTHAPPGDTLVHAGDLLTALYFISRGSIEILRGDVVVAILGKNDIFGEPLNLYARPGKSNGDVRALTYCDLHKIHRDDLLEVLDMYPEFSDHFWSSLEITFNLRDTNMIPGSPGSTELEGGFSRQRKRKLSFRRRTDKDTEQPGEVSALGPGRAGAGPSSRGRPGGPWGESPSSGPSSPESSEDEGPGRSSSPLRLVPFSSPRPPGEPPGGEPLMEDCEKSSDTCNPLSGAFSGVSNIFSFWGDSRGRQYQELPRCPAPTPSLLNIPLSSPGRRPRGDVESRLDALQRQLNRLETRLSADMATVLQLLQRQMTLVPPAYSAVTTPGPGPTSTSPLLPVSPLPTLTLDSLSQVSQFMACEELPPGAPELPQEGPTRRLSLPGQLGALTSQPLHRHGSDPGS
# How it was run: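 Fluorescence at 540 nm emission (480 nm excitation) was recorded kinetically for 2 min at 1-second intervals once the thallium-containing stimulus reached cells previously loaded with FluxOR II dye.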
# [4] = target: Cytochrome P450 3A4 (Homo sapiens) (UniProt P08684); assay: Cytochrome P450 Family 3 Subfamily A Member 4 (CYP3A4) small molecule antagonists: luciferase reporter qHTS assay (AID 1671201); note: nearly all actives have a fitted effect of over 50% in size; for activity change, negative = inhibition: series mostly up to about 120 µM
# Sequence of Cytochrome P450 3A4 (Homo sapiens) (P08684 whole entry, looked up): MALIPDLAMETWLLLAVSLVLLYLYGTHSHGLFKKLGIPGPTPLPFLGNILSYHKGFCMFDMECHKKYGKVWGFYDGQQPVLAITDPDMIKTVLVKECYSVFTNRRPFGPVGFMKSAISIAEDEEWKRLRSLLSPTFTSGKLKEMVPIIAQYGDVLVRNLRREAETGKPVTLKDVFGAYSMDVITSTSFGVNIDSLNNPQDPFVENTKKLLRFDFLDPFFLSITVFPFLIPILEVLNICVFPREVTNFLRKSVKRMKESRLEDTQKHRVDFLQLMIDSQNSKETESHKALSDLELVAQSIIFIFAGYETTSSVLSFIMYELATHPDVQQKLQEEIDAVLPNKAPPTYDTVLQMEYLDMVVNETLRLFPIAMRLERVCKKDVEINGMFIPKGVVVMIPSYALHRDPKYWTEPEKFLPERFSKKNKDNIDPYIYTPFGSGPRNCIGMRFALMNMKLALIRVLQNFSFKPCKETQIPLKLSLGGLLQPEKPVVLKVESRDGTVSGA
# How it was run: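 qHTS, 1536-well. CYP3A4 + proluciferin substrate, cpd 10 min RT → NADPH regen 1 h RT → detection reagent 20 min → luminescence (RLU). Ketoconazole positive control.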
# [5] = target: Cytochrome P450 2C9 (Homo sapiens) (UniProt P11712); assay: Cytochrome P450 Family 2 Subfamily C Member 9 (CYP2C9) small molecule antagonists: luciferase reporter qHTS assay (AID 1671198); note: nearly all actives have a fitted effect of over 50% in size; for activity change, negative = inhibition: series mostly up to about 120 µM
# Sequence of Cytochrome P450 2C9 (Homo sapiens) (P11712 whole entry, looked up): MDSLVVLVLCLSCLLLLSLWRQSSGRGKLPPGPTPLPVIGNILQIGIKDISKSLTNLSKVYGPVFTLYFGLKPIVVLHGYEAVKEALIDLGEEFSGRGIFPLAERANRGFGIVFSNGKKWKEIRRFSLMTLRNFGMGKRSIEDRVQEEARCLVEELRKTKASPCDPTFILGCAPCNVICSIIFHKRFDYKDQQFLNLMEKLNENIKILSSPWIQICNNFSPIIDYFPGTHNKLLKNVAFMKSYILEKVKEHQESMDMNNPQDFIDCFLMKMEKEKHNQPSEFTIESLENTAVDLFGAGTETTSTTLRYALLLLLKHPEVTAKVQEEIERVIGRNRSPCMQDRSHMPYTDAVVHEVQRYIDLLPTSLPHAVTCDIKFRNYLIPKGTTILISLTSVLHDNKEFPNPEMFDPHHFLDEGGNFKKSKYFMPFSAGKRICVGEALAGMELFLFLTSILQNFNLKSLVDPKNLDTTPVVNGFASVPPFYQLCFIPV
# How it was run: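 P450-Glo proluciferin substrate with CYP2C9 enzyme; 10 min RT preincubation, then NADPH regeneration 1 h at 37C; luciferin detection reagent 20 min RT, luminescence in relative luminescence units.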
# Potency is the fitted concentration of half-maximal effect.
structure (smiles),measurement,setting,value
CC(=O)OCC(=O)[C@@]1(OC(C)=O)[C@@H](C)C[C@H]2[C@@H]3C[C@H](F)C4=CC(=O)C=C[C@]4(C)[C@@]3(F)[C@@H](O)C[C@@]21C,Potency,[1],inactive
same,Potency,[2],inactive
same,Potency,[3],inactive
same,Potency,[4],inactive
Cc1ccc(Cl)cc1N,Potency,[1],36.2 µM (active)
same,Potency,[2],10.2 µM (active)
same,Potency,[3],inactive
CCCCCCCCCCCCCOC(=O)CCSCCC(=O)OCCCCCCCCCCCCC,Potency,[1],10.6 µM (active)
same,"activity change, negative = inhibition",[3],-9.44% [at 15.8 µM]
C[C@H](CS)C(=O)N1CCC[C@H]1C(=O)O,Potency,[1],21.9 µM (active)
same,Potency,[2],inactive
same,Potency,[3],inactive
same,Potency,[4],inactive
CC(=O)NCCO,Potency,[1],inactive
same,Potency,[2],inactive
same,Potency,[3],inactive
CC(=O)c1ccc[nH]1,Potency,[1],inactive
same,Potency,[5],inactive
same,Potency,[3],inactive
same,Potency,[4],inactive
CC[C@H]1OC(=O)[C@H](C)[C@@H](O[C@H]2C[C@@](C)(OC)[C@@H](O)[C@H](C)O2)[C@H](C)[C@@H](O[C@@H]2O[C@H](C)C[C@H](N(C)C)[C@H]2O)[C@](C)(O)C[C@@H](C)C(=O)[C@H](C)[C@@H](O)[C@]1(C)O,Potency,[1],inactive
same,Potency,[2],inactive
same,Potency,[4],3.45 µM (active)
CC1=CC[C@@H]2C[C@H]1C2(C)C,"activity change, negative = inhibition",[1],-6.89% [at 23.6 µM]
same,"activity change, negative = inhibition",[2],-16.3% [at 23.6 µM]
same,"activity change, negative = inhibition",[3],-0.97% [at 15.8 µM]
same,Potency,[4],3.98 µM (active)
CCCCCCC(O)CCOC(C)=O (stereo not drawn),Potency,[1],167 µM (active)
same,Potency,[3],inactive
same,Potency,[4],inactive
O=C(O)c1cccc(Oc2ccccc2)c1,Potency,[1],inactive
same,Potency,[2],inactive
same,Potency,[3],inactive
same,Potency,[4],inactive
CCOC(=O)c1ccc(NC(=O)CN2CCCCC2)cc1,Potency,[1],inactive
same,Potency,[2],32.3 µM (active)
same,Potency,[3],inactive
same,Potency,[4],inactive
CC(C)Cc1ccc(CC(=O)O)cc1,Potency,[1],inactive
same,Potency,[2],inactive
same,Potency,[3],inactive
same,Potency,[4],inactive
COc1ccc(C2C(=O)c3ccccc3C2=O)cc1,Potency,[1],8.71 µM (active)
same,Potency,[2],inactive
same,Potency,[3],inactive
COC(=O)CC(C(C)=O)C(=O)OC (stereo not drawn),Potency,[1],inactive
same,Potency,[5],44.8 µM (active)
same,Potency,[3],inactive
same,Potency,[4],inactive
Cc1ccc(NC(=O)N(C)C)cc1NC(=O)N(C)C,Potency,[1],inactive
same,Potency,[3],inactive
CC1CCC(C(C)CS)CC1S (stereo not drawn),Potency,[1],inactive
same,Potency,[2],inactive
same,Potency,[4],31.7 µM (active)
CC(C)(C)S,Potency,[1],41.3 µM (active)
same,Potency,[3],inactive
CCN(CC)CCOC(=O)C(c1ccccc1)c1ccccc1,Potency,[1],21.9 µM (active)
same,Potency,[2],15.5 µM (active)
same,Potency,[3],2.68 µM (active)
same,Potency,[4],inactive
C=CC(=O)O,Potency,[2],inactive
same,Potency,[3],inactive
same,Potency,[4],inactive
C=CCOC(=O)COCCC(C)C,Potency,[5],inactive
same,Potency,[2],inactive
same,Potency,[3],inactive
same,Potency,[4],inactive
O=C(O)CCC(=O)c1ccc(-c2ccccc2)cc1,Potency,[5],inactive
same,Potency,[2],inactive
same,Potency,[3],inactive
same,Potency,[4],inactive
CC(O)Cn1cnc2c1c(=O)n(C)c(=O)n2C (stereo not drawn),Potency,[3],inactive
CC(C)(C)CCCCCCOC(=O)c1ccccc1C(=O)OCCCCCCC(C)(C)C,Potency,[5],inactive
same,Potency,[2],inactive
same,Potency,[3],inactive
same,Potency,[4],inactive
CCO[Si](C)(CCCOCC1CO1)OCC (stereo not drawn),Potency,[1],inactive
same,Potency,[3],inactive
same,Potency,[4],39.9 µM (active)
O=C(Nc1ccc(C(=O)O)c(O)c1)c1ccccc1,Potency,[2],inactive
same,Potency,[3],inactive
CN=C(N)NC(=O)Nc1c(C)cccc1C,Potency,[5],inactive
same,Potency,[2],inactive
same,Potency,[3],inactive
same,Potency,[4],inactive
O=C(O)/C=C/c1ccc(O)c(O)c1,Potency,[5],inactive
same,Potency,[2],inactive
same,Potency,[3],inactive
same,Potency,[4],inactive
O=C(O)CCCc1c[nH]c2ccccc12,Potency,[5],inactive
same,Potency,[2],inactive
same,Potency,[3],inactive
same,Potency,[4],inactive
BrC(Br)C(Br)Br,Potency,[5],inactive
same,Potency,[3],inactive
same,Potency,[4],inactive
Nc1c(Cl)cc(Cl)cc1[N+](=O)[O-],Potency,[5],inactive
same,Potency,[2],5.64 µM (active)
same,Potency,[3],inactive
same,Potency,[4],inactive
CC1=CC[C@@]23C[C@@H]1C(C)(C)[C@@H]2CC[C@H]3C,Potency,[3],inactive
same,Potency,[4],79.6 µM (active)
O=NN(CCCl)C(=O)NCCCl,Potency,[3],inactive
Nc1ccc(N=Nc2ccc(N)cc2)cc1,Potency,[2],10 µM (active)
same,Potency,[3],inactive
same,Potency,[4],5.02 µM (active)
COC(CC(C)CCCC(C)(C)O)OC (stereo not drawn),Potency,[1],35.6 µM (active)
same,Potency,[3],inactive
same,Potency,[4],inactive
CCCCCCCCCCCSCC(=O)O,Potency,[5],71 µM (active)
same,Potency,[2],inactive
same,Potency,[3],inactive
same,Potency,[4],inactive
O=C(O)c1ccc(O)cc1O,Potency,[5],inactive
same,Potency,[2],inactive
same,Potency,[3],inactive
same,Potency,[4],inactive
CC(=O)OCC1=C(C(=O)O)N2C(=O)[C@@H](NC(=O)CSc3ccncc3)[C@H]2SC1,Potency,[5],13.8 µM (active)
same,Potency,[2],inactive
same,Potency,[3],inactive
CCCCOCCOC(=O)c1cccnc1,Potency,[3],inactive
O=C(O)CNC(=O)c1ccccc1I,Potency,[5],inactive
same,Potency,[3],inactive
same,Potency,[4],inactive
c1ccc(CNc2ncnc3c2ncn3C2CCCCO2)cc1 (stereo not drawn),Potency,[2],28.3 µM (active)
same,Potency,[3],inactive
same,Potency,[4],inactive
CCCCCCCCCCCCCCN(C)C,"activity change, negative = inhibition",[5],-16.9% [at 23.6 µM]
same,"activity change, negative = inhibition",[3],-0.651% [at 15.8 µM]
same,"activity change, negative = inhibition",[4],-11.1% [at 23.6 µM]
CNCc1ccc(NC(=O)c2c[nH]c3c2C(=O)CCC3)cc1,Potency,[2],31.7 µM (active)
same,Potency,[3],inactive
CCNc1nc(N)nc(Cl)n1,Potency,[5],inactive
same,Potency,[2],31.7 µM (active)
same,Potency,[3],inactive
same,Potency,[4],inactive
CC(C(=O)O)c1ccc(C(=O)c2cccs2)cc1 (stereo not drawn),Potency,[5],7.76 µM (active)
same,Potency,[3],inactive
same,Potency,[4],inactive
CC(C)C1CCC(C(=O)N[C@H](Cc2ccccc2)C(=O)O)CC1 (stereo partly drawn),Potency,[5],11 µM (active)
same,Potency,[2],inactive
same,Potency,[3],inactive
same,Potency,[4],inactive
O=C(O)CN1C(=O)c2cccc3cccc(c23)C1=O,Potency,[3],inactive
O=C(O)CCC(=O)OC[C@@H](NC(=O)C(Cl)Cl)[C@H](O)c1ccc([N+](=O)[O-])cc1,Potency,[5],inactive
same,Potency,[2],inactive
same,Potency,[3],inactive
CC(=O)C(=O)CC(C)C,Potency,[1],35.4 µM (active)
same,Potency,[3],inactive
same,Potency,[4],inactive
O=C1NC(=O)c2cccc3cccc1c23,Potency,[5],inactive
same,Potency,[2],3.17 µM (active)
same,Potency,[3],inactive
same,Potency,[4],inactive
CCCCCC,Potency,[3],inactive
COc1cc(NC(C)CCCN)c2ncccc2c1 (stereo not drawn),Potency,[3],inactive
COc1cc(OC)c2ccc(=O)oc2c1,Potency,[2],7.96 µM (active)
same,Potency,[3],inactive
same,Potency,[4],39.9 µM (active)
Nc1ccc(NC(=O)c2ccc(N)cc2)cc1,Potency,[2],inactive
same,Potency,[3],inactive
same,Potency,[4],5.65 µM (active)
CCN(CC)CC(=O)Nc1c(C)cccc1C(=O)OC,Potency,[5],inactive
same,Potency,[2],inactive
same,Potency,[3],inactive
same,Potency,[4],inactive
COc1ccc(-c2cc(C(F)F)nn2-c2ccc(S(N)(=O)=O)cc2)cc1F,Potency,[5],8.71 µM (active)
same,Potency,[2],inactive
CN(C)CC/C=C1\c2ccccc2Sc2ccc(Cl)cc21,Potency,[5],inactive
same,Potency,[2],7.23 µM (active)
same,Potency,[3],3.01 µM (active)
COc1ccc(N)c([N+](=O)[O-])c1,Potency,[2],8.94 µM (active)
same,Potency,[3],inactive
